From PubChem BioAssay (NCI)
“And” between values parts separate entries of the source, which are not always exact repeats. Identical values can stand only once. Compounds without any hit were thinned out: in the full panel of roughly 79,000, 15% have a hit. The source made the active and inactive calls. Cut-off read from the data, not from the text of the source: active = growth inhibition above about 70%; inactive = the rest.

Assay: NCI Yeast Anticancer Drug Screen. Data for the bub3 strain (AID 167)
Conditions: S. cerevisiae bub3 mutant strain, at 5.0 µM (retest, dose inferred, filed as 0.5), hits give high values
Experimental: Growth inhibition of yeast strains with defined genetic alterations is measured as a screen for potential anti-cancer activity. Selected strains with alterations in DNA damage repair or cell cycle control were exposed to compounds and growth inhibition was measured relative to vehicle treated controls. The strain used in this assay is bub3

With `CC(Cc1ccc2c(c1)OCO2)NN` (configuration not stated) as the compound, how does the growth inhibition read?
Its growth inhibition is 2% (inactive).

For `CC1CCN(CCC(=O)CC(c2ccccc2)c2c(O)c3ccccc3oc2=O)CC1` (configuration not stated), which growth inhibition is on record?
The growth inhibition was 4% (inactive).

For `COc1cc(OC)c(/C=C(\C)[N+](=O)[O-])cc1Br`, which growth inhibition is on record?
Its growth inhibition is -1% (inactive).

For `NNc1ccccc1`, which growth inhibition is on record?
Its growth inhibition is 9% (inactive).

For `C1=C(/C=C2\CCCc3c(-c4ccccc4)cc(-c4ccccc4)[o+]c32)CCC/C1=C\C1=C2OC(c3ccccc3)=CC(c3ccccc3)=C2CCC1`, which growth inhibition is on record?
The growth inhibition was 10% (inactive).

For `O=[N+]([O-])/C=C/c1c(Cl)cccc1Cl`, which growth inhibition is on record?
Its growth inhibition is 100% (active).

Which growth inhibition does the source give for `N#CC(C#N)=NNc1cccc(Cl)c1Cl` here?
Its growth inhibition is 25% (inactive).

For `NC(=S)C1=C(N)Oc2c(c(=O)oc3ccccc23)C1c1ccc(Br)cc1` (configuration not stated), which growth inhibition is on record?
The growth inhibition was 7% (inactive).

Which growth inhibition does the source give for `CC(=O)[O][Pb]([O]C(C)=O)([O]C(C)=O)[c]1ccccc1` here?
The growth inhibition was 86% (active).

Which growth inhibition does the source give for `ClCC[Se](Cl)(Cl)c1ccccc1` here?
Its growth inhibition is 6% (inactive).

Same assay, conditions: S. cerevisiae bub3 mutant strain, at 50.0 µM (retest, dose inferred, filed as 5.0), hits give high values

Which growth inhibition does the source give for `CC(Cc1ccc2c(c1)OCO2)NN` (configuration not stated) here?
Its growth inhibition is 34% (inactive).

With `CC1CCN(CCC(=O)CC(c2ccccc2)c2c(O)c3ccccc3oc2=O)CC1` (configuration not stated) as the compound, how does the growth inhibition read?
The growth inhibition was 4% (inactive).

For `COc1cc(OC)c(/C=C(\C)[N+](=O)[O-])cc1Br`, which growth inhibition is on record?
The growth inhibition was 0% (inactive).

Which growth inhibition does the source give for `NNc1ccccc1` here?
Its growth inhibition is 98% (active).

For `C1=C(/C=C2\CCCc3c(-c4ccccc4)cc(-c4ccccc4)[o+]c32)CCC/C1=C\C1=C2OC(c3ccccc3)=CC(c3ccccc3)=C2CCC1`, which growth inhibition is on record?
Its growth inhibition is 30% (inactive).

With `O=[N+]([O-])/C=C/c1c(Cl)cccc1Cl` as the compound, how does the growth inhibition read?
Its growth inhibition is 99% (active).

With `N#CC(C#N)=NNc1cccc(Cl)c1Cl` as the compound, how does the growth inhibition read?
The growth inhibition was 100% (active).

For `NC(=S)C1=C(N)Oc2c(c(=O)oc3ccccc23)C1c1ccc(Br)cc1` (configuration not stated), which growth inhibition is on record?
Its growth inhibition is 90% (active).

For `CC(=O)[O][Pb]([O]C(C)=O)([O]C(C)=O)[c]1ccccc1`, which growth inhibition is on record?
Its growth inhibition is 99% (active).

For `ClCC[Se](Cl)(Cl)c1ccccc1`, which growth inhibition is on record?
Its growth inhibition is 46% (inactive).

Same assay, conditions: S. cerevisiae bub3 mutant strain, at 50.0 µM, hits give high values

Which growth inhibition does the source give for `CC1CCN(CCC(=O)CC(c2ccccc2)c2c(O)c3ccccc3oc2=O)CC1` (configuration not stated) here?
The growth inhibition was 87.7% (active).

For `COc1cc(OC)c(/C=C(\C)[N+](=O)[O-])cc1Br`, which growth inhibition is on record?
The growth inhibition was 92.2% (active).

Which growth inhibition does the source give for `NNc1ccccc1` here?
Its growth inhibition is 96.2% (active).

For `C1=C(/C=C2\CCCc3c(-c4ccccc4)cc(-c4ccccc4)[o+]c32)CCC/C1=C\C1=C2OC(c3ccccc3)=CC(c3ccccc3)=C2CCC1`, which growth inhibition is on record?
The growth inhibition was 71.2% (active).

For `CC([NH-])C(=O)O.CC([NH-])C(=O)O.[Cu+2]` (configuration not stated), which growth inhibition is on record?
Its growth inhibition is -15.9% (inactive).

Which growth inhibition does the source give for `O=C(O)C(F)(F)C(F)(Cl)C(F)(F)C(F)(Cl)C(F)(F)C(F)(Cl)C(F)(F)Cl` (configuration not stated) (tested in a mixture with another compound) here?
The growth inhibition was -2.15% (inactive) and -2% (inactive).

Which growth inhibition does the source give for `Cn1c(O)c(C(=O)NC2CCCCC2)c(=O)n(C)c1=S` here?
Its growth inhibition is 8.5% (inactive).

For `CCC[CH2][Sn]1([CH2]CCC)[O]C(=O)CN=C(C)c2ccccc2[O]1`, which growth inhibition is on record?
Its growth inhibition is 9.8% (inactive).

Which growth inhibition does the source give for `COc1cc2c(c(OC)c1OC)-c1ccc(O)cc1C(NC(C)=O)CC2` (configuration not stated) here?
The growth inhibition was 0.65% (inactive).

With `O=[N+]([O-])/C=C/c1c(Cl)cccc1Cl` as the compound, how does the growth inhibition read?
Its growth inhibition is 99.3% (active).

Which growth inhibition does the source give for `CCCCCCCCCCCCCCCCOc1ccc(S(=O)(=O)F)cc1C(=O)Nc1ccc(S(=O)(=O)Nc2cccc3ccccc23)cc1` here?
The growth inhibition was -0.3% (inactive).

With `N.N.N.N.N.O=C([O-])CCl.[Co+3].[O-][Cl+3]([O-])([O-])[O-]` as the compound, how does the growth inhibition read?
Its growth inhibition is -16.6% (inactive).

Which growth inhibition does the source give for `CCCCN1COC2CCCCC21` (configuration not stated) here?
Its growth inhibition is -44.4% (inactive).

Which growth inhibition does the source give for `O=P1(O)NP(=O)(O)NP(=O)(O)NP(=O)(O)N1` here?
Its growth inhibition is -18.1% (inactive).

Which growth inhibition does the source give for `CSCC(NP1(=O)SC(NN=C2CCCCC2)=NC1(C)C)C(=O)O` (configuration not stated) here?
Its growth inhibition is -0.15% (inactive).

For `C[n+]1cccc(C2CCC[N+]2(C)C)c1` (configuration not stated), which growth inhibition is on record?
The growth inhibition was -9% (inactive).

With `N#CC(C#N)=NNc1cccc(Cl)c1Cl` as the compound, how does the growth inhibition read?
Its growth inhibition is 91.8% (active).

With `NC(P(=O)(O)O)P(=O)(O)O` as the compound, how does the growth inhibition read?
The growth inhibition was 18.4% (inactive).

Which growth inhibition does the source give for `NC(=S)C1=C(N)Oc2c(c(=O)oc3ccccc23)C1c1ccc(Br)cc1` (configuration not stated) here?
Its growth inhibition is 62.6% (inactive).

For `CC1(C)SC2C(NC(=O)Cc3ccccc3)C(=O)N2C1C(=O)O` (configuration not stated), which growth inhibition is on record?
The growth inhibition was -36.1% (inactive).

With `CC(=O)[O][Pb]([O]C(C)=O)([O]C(C)=O)[c]1ccccc1` as the compound, how does the growth inhibition read?
The growth inhibition was 91.8% (active).

For `ClCC[Se](Cl)(Cl)c1ccccc1`, which growth inhibition is on record?
Its growth inhibition is 53.2% (inactive).
